Inconclusive results are not listed. Entries that show only a call come without a potency. Activity calls are given as the source filed them. Calls follow the shape of the dose curve; as a rule, active = well fitted cell-killing curve with a large enough effect; inconclusive = small, poorly fitted or top-dose-only effect, or effect the other way; inactive = no such curve, though single readings can be large or run the other way.
test: qHTS assay to identify small molecule inhibitors of chordoma cells - UCH-1 (AID 1259355); conditions: UCH-1 chordoma viability, CellTiter-Glo, 48 h, combination, with auranofin plus four topoisomerase inhibitors; series mostly up to 46.1 µM; also: nearly all actives have a fitted effect of over 55% in size
Description: NIH Chemical Genomics Center [NCGC]
Chordoma is a rare and slow growing tumor that can occur anywhere along the spine, from the base of the skull to the tailbone. Current treatment options for chordoma is surgery and radiation therapy for those who are not candidates for surgery. But chordomas tend to return in the same location or surrounding areas of the original tumor after surgery and/or radiation. Chemotherapy can slow down the progression of the tumor. As chordoma is slow growing, the general cytotoxic agents that kill fast growing cells are ineffective, and some patients have been reported to respond to molecularly targeted drugs.
NCATS Pharmaceutical Collection (NPC) containing approximately 3000 clinically approved and investigational drugs were used to screen at 15 concentrations in a chordoma cell lines, UCH-1, to identify small molecule compounds that can inhibit chordoma cell growth.
NCGC Assay Protocol Summary:
Human chordoma cell line UCH-1 was dispensed at 800 per well in 4uL of culture medium into white solid bottom 1536-well plates (Corning Life Sciences, Corning, NY) using a Multidrop Combi (Thermo Scientific, Waltham, MA) dispenser. The assay plates were incubated at 37 C and 5% CO2 for an overnight, and then 23nL of compounds dissolved in DMSO and positive control were transferred using a Pintool station (Wako, San Diego, CA). Compound treatment was followed by the addition of 1uL of the combination compounds (1uM Auranofin, 500nM each of Camptothecin, Doxorubicin, Rubitecan, and Topotecan) and assay medium to each well of the assay plates using Flying Reagent Dispenser (FRD, Aurora Discovery, San Diego, CA). The assay plates were incubated at 37 C and 5% CO2 for 48hr. Then 5uL of CellTiter-Glo reagent (Promega Corporation, Madison, WI) was added to each well of the assay plates using FRD. After 30min incubation at room temperature, the luminescence signal was quantified using a ViewLux plate reader (PerkinElmer, Shelton, CT).
Potency is read from the fitted curve at half-maximal effect.

Compound | Potency
CC(C)(Oc1ccc(CCNC(=O)c2ccc(Cl)cc2)cc1)C(=O)O | inactive
CCOC(=O)c1cnc2c(cnn2CC)c1NN=C(C)C | inactive
CCN1CCC[C@H]1CNC(=O)c1c(O)c(Cl)cc(Cl)c1OC | inactive
O=C(CCCN1CCC(O)(c2cccc(C(F)(F)F)c2)CC1)c1ccc(F)cc1 | inactive
NC(=O)c1cn(Cc2c(F)cccc2F)nn1 | inactive
C[C@H](CS)C(=O)N1CCC[C@H]1C(=O)O | inactive
COc1cc2c(cc1OC)-c1cc(=Nc3c(C)cc(C)cc3C)n(C)c(=O)n1CC2 | 25.1 µM (active)
CN(C)[C@@H]1C(=O)C(C(N)=O)=C(O)[C@@]2(O)C(=O)C3=C(O)c4c(O)ccc(Cl)c4[C@@H](O)[C@H]3C[C@@H]12 | inactive
C=CCc1ccccc1OCC(O)CNC(C)C (stereo not given) | inactive
CC(=O)[C@@]1(O)CC[C@H]2[C@@H]3CCC4=CC(=O)CC[C@]4(C)[C@H]3CC[C@@]21C | inactive
O=C(O)CN(CCOCCOCCN(CC(=O)O)CC(=O)O)CC(=O)O | inactive
CCNC(=O)N1CCN(CCCC(c2ccc(F)cc2)c2ccc(F)cc2)CC1 | inactive
CCCCCCCC/C=C\CCCCCCCC(=O)NCc1ccc(O)c(OC)c1 | inactive
CCc1cccc(N(C)C(N)=Nc2cccc3ccccc23)c1 | inactive
CO[C@@]1(NC(=O)CSCC#N)C(=O)N2C(C(=O)O)=C(CSc3nnnn3C)CS[C@@H]21 | inactive
CN(C(=O)CCCOc1ccc2[nH]c(=O)ccc2c1)C1CCCCC1 | inactive
OCCN1CCN(CC/C=C2/c3ccccc3Sc3ccc(C(F)(F)F)cc32)CC1 | inactive
c1cnc(N2CCN(Cc3ccc4c(c3)OCO4)CC2)nc1 | inactive
Nc1c2c(nc3ccccc13)CCCC2O (stereo not given) | inactive
FC(F)(F)c1ccccc1-n1ccnc1 | inactive

Compound | Potency
CC(C)[N+](C)(CCOC(=O)C1c2ccccc2Oc2ccccc21)C(C)C | inactive
NS(=O)(=O)c1cc2c(cc1Cl)NC(C1CC3C=CC1C3)NS2(=O)=O (stereo not given) | inactive
CC[N+](C)(C)c1cccc(O)c1 | inactive
CN(C)CCCN1c2ccccc2Sc2ccc(C(F)(F)F)cc21 | inactive
CCn1ccnc1CC1COc2ccccc2O1 (stereo not given) | inactive
CCCCNC(=O)NS(=O)(=O)c1ccc(C)cc1 | inactive
CCCC(C(=O)OCCN(CC)CC)(c1ccccc1)c1ccccc1 | inactive
Cc1nc2c([nH]1)c(=O)n(C)c(=O)n2Cc1ccco1 | inactive
C[C@]12CC[C@@H]3c4ccc(O)cc4C[C@@H](CCCCCCCCCS(=O)CCCC(F)(F)C(F)(F)F)[C@H]3[C@@H]1CC[C@@H]2O (stereo not given in full) | inactive
OCCN1CCN(CCCN2c3ccccc3C=Cc3ccccc32)CC1 | inactive
COc1ccc(CN(CCN(C)C)c2ccccn2)cc1 | inactive
Cc1cccc(C)c1NC(=O)C(C)N (stereo not given) | inactive
COC(=O)C1=C(C)NC(C)=C(C(=O)OC(C)(C)CN(C)CCC(c2ccccc2)c2ccccc2)C1c1cccc([N+](=O)[O-])c1 (stereo not given) | inactive
CN1CCN(CC(=O)N2c3ccccc3C(=O)Nc3cccnc32)CC1 | inactive
Brc1c(NC2=NCCN2)ccc2nccnc12 | inactive
COCC(=O)O[C@]1(CCN(C)CCCc2nc3ccccc3[nH]2)CCc2cc(F)ccc2[C@@H]1C(C)C | 31.6 µM (active)
O=c1[nH]c(=O)n([C@H]2C[C@H](O)[C@@H](CO)O2)cc1Br | inactive
CN(C)CCCN1c2ccccc2Sc2ccccc21 | inactive
CN(C)CC[C@@H](c1ccc(Br)cc1)c1ccccn1 | inactive
O=C1NCN(c2ccccc2)C12CCN(CCCC(c1ccc(F)cc1)c1ccc(F)cc1)CC2 | 31.6 µM (active)

From PubChem BioAssay (NCATS)
